Assay outcomes as filed in PubChem.
This is a sample that favours compounds with a hit; in the whole collection about 3.9% have one here.
TGFb inhibitor = qHTS for Inhibitors of TGF-b; HepG2 CAGA-GFP TGF-b/SMAD3 reporter, GFP fluorescence, 18 h; TGF-beta stimulated, 500 pg/mL final; Potency, µM (doses to about 46.1 µM), for inactives: top-dose activity, negative = inhibition, most hits filed as inhibitors; 410,000 compounds, 1.2% hits; AID 588855, 2011; also: % is scaled to controls: 0 for no effect and ±100 for the full control effect; nearly all actives have a fitted effect of over 65% in size
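Cell-based qHTS in HEPG2 carrying a CAGA-GFP Smad reporter; compounds added before 500 pg/mL final TGF-beta, 18 h incubation at 37 degrees C, GFP fluorescence quantified per cell by imaging cytometry.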
HepG2 viability = qHTS for Inhibitors of TGF-b: Cytotox Counterscreen | HepG2 CAGA-GFP viability, ATP luminescence, 18 h | Potency, µM (doses to about 46.1 µM), without a hit: at the highest dose activity change, negative = cytotoxicity, usual class: cytotoxic | 410,000 compounds, 0.76% hits | AID 588856, 2011
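HepG2 CAGA-GFP cells (1000/well, DMEM with 1% FBS) received compound, then TGF-beta at 500 pg/mL final, and were incubated 18 hours at 37 degrees C. Viability was read by CellTiter-Glo luminescence. Media-only wells were set as complete cell-killing and DMSO as no toxicity.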
HT1080 IDH1KD tx = qHTS for induction of synthetic lethality in tumor cells producing 2HG: qHTS for the HT-1080-IDH1KD cell line; HT-1080 IDH1 knockdown viability, ATP luminescence, 48 h; Potency, µM (doses to about 46.1 µM), for the others: top-dose activity, negative = toxicity, most hits filed as cytotoxic; 360,000 compounds, 2% hits; AID 686971, 2013;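 also: 0% = DMSO wells and -100% = cell-free medium wells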
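CellTiter-Glo luminescence after 48 h compound exposure at 37 degrees C of IDH1-knockdown HT-1080 cells in 5% FBS RPMI. %Activity scaled between DMSO wells and cell-free media wells, with curves fitted and assigned curve classes.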
ATXN viability = Viability Counterscreen for Primary qHTS for Inhibitors of ATXN expression; S2 cells (HEK-293 line with an ATXN2-luciferase reporter) viability, CellTiter-Fluor protease fluorescence, 24 h; Potency, µM (titrated, usually from 56.7 µM), usual class: cytotoxic; 400,000 compounds, 0.49% hits; AID 651635, 2014; also: nearly all actives have a fitted effect of over 40% in size
HT1080-NT tox = qHTS for induction of synthetic lethality in tumor cells producing 2HG: qHTS for the HT-1080-NT fibrosarcoma cell line; HT-1080-NT fibrosarcoma viability, CellTiter-Glo ATP luminescence, 48 h; 360,000 compounds, 1.6% hits; Potency, µM (series often up to 46.1 µM), for inactives: at the top dose activity, negative = less viability, most hits filed as cytotoxic;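 also: NT is the 2HG producing partner of a matched IDH1 knockdown line; 0% = DMSO-treated cells and -100% = media-only wells without cells; nearly all actives have a fitted effect of over 55% in size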
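HT-1080-NT; 750 cells/well; 5% FBS RPMI; 48 h compound, 37 degrees C; CellTiter-Glo luminescence; curve fitting and curve-class assignment.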
ATXN2 expr inh = Primary qHTS for Inhibitors of ATXN expression; HEK-293 ATXN2-luciferase reporter, luminescence, 24 h; Potency, µM (top dose mostly 57 µM), without a hit: at the highest dose activity change, negative = inhibition, usual class: inhibitors; 360,000 compounds, 0.72% hits; also: % is scaled to controls: 0 for no effect and ±100 for the full control effect; nearly all actives have a fitted effect of over 55% in size
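qHTS (up to 57 uM final) was run with 24 h compound exposure of reporter cells at 37 °C. Each well was multiplexed: SteadyGlo luminescence measured ATXN2-luciferase expression after a fluorogenic Gly-Phe-AFC viability readout (25 uM final).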
The depositor's hits bear a star; i = inactive; u = inconclusive; x = no result shown; ! = a repeat was not active; [ ] = another dose, or the depositor's remark. Calls follow the shape of the dose curve; as a rule, active = well fitted curve in the direction sought with a large enough effect; inconclusive = small, poorly fitted or top-dose-only effect, or another doubt; inactive = no such curve, though single readings can be large; an effect the other way counts as inactive or inconclusive. Potency is read from the fitted curve at half-maximal effect.

SMILES | TGFb inhibitor | HepG2 viability | HT1080 IDH1KD tx | ATXN viability | HT1080-NT tox | ATXN2 expr inh
COc1cccc(C(O)c2nc(-c3ccncc3)cs2)c1 (configuration not stated) | 9% | -11% | -18% | i | u | -4%
CN(C)c1ccc(/C=C/C=C/c2sc3ccccc3[n+]2C)cc1 | 8.9µM* | -20% | u | u | 21µM* | u
Cc1cnc(SCc2ccccn2)nc1C1CCCN(C(=O)c2ccc(-c3ccccc3F)cc2)C1 (configuration not stated) | x | x | x | i | x | x
CCOC(=O)c1c(C)n(Cc2ccccc2)c2ccc(OCC(O)CNC(C)(C)C)cc12 (configuration not stated) | u | 18µM* | 16µM* | x | u | 14µM*
ClCCN1CCCC1 | x | x | x | i | x | 8%
CCOc1ccc(N=Cc2c(O)n(-c3cc(C)cc(C)c3)c(=O)[nH]c2=O)cc1 | 1% | -11% | -11% | i | -15% | 5%
C/C1=C\[C@@H](C)C/C=C/[C@H]2[C@@H]3O[C@]3(C)[C@@H](C)[C@H]3[C@H](Cc4c[nH]c5ccccc45)NC(=O)[C@]32C(=O)/C=C/C(=O)[C@@H]1O | 2.8µM* | -98% | u | 32µM* | -22% | u
CCC(CC)COC(=O)C(C#N)c1nc2ccccc2nc1N1CCN(CC)CC1 (configuration not stated) | u | -112% | u | 28µM* | u | u
O=[N+]([O-])c1ccccc1-c1cc(-c2ccccc2)cc(-c2ccccc2)[n+]1Cc1ccccc1Cl | u | -40% | 10µM* | u | 7.3µM* | u
CC(C(O)c1ccccc1)N(C)C/C=C/c1ccccc1 (configuration not stated) | x | x | x | i | x | -20%
O=C1NC(=O)N(c2ccccc2)C(=O)/C1=C/c1ccc(Sc2ccccc2)o1 | 23% | -4% | u | u | u | 25µM*
CC(C)C(=O)Nc1ccc(C(=O)NCc2cccnc2)cc1 | -3% | -7% | 23µM* | i | u | -5%
COc1cc([C@@H]2c3cc4c(cc3[C@H](O)[C@H]3COC(=O)[C@@H]23)OCO4)cc(OC)c1OC | -9% | 15% | x | x | x | u
Cc1ccc(-c2c(C)n3c4c(=O)n(C)c(=O)n(C)c4nc3n2CCO)cc1 | -6% | -1% | x | u | x | -15%
O=C1NC[C@H](CCCCN2C[C@H](Cc3ccccc3)N(CCc3ccccc3)C(=O)C2=O)N(CC2CCCCC2)C1=O | x | x | u | i | 20% | 2%
Cc1cccc(Cn2cc(C=O)c3ccccc32)c1 | 1.1µM* | -35% | u | i | -10% | u
CCN(CC)C(C)C(=O)c1ccccc1 (configuration not stated) | x | x | x | i | x | 7%
CC1N(C)c2cc(NC(=O)c3ccco3)c(P(=O)(Nc3ccc([N+](=O)[O-])cc3)N3CCOCC3)cc2C1(C)C (configuration not stated) | u | -37% | 10µM* | i | u | -24%
COc1ccc(-n2c(O)c(/C(C)=N/Nc3ccccc3)c(=O)[nH]c2=O)cc1 | 0% | -45% | 1.8µM* | i | 1.6µM* | -23%
COc1ccc(C=C(C(=O)O)c2ccc(OC)cc2)cc1 | -6% | -3% | 3% | u | 5% | 17%
CC1CN(C(=O)c2ccc(S(=O)(=O)Nc3ccccc3F)cc2)CC(C)O1 (configuration not stated) | 17% | 10% | 0% | u | -11% | 6%
CC[n+]1c(/C=C/C=C/c2ccc(N(C)C)cc2)sc2ccccc21 | u | -15% | 7.3µM* | x | 5.8µM* | u
COc1ccc(NC(=O)Cn2c(=O)oc3cc(S(=O)(=O)N4CCC(C)CC4)ccc32)c(OC)c1 | 13µM* | -30% | x | x | x | x
CCOc1ccc(N=Cc2c(O)n(-c3ccc(C)c(C)c3)c(=O)[nH]c2=O)cc1 | 0% | 5.6µM* | -17% | i | -3% | -1%
COC(=O)[C@H]1[C@@H](OC(=O)c2ccccc2)C[C@@H]2CC[C@H]1N2C | x | x | x | i | x | x
SMILES | TGFb inhibitor | HepG2 viability | HT1080 IDH1KD tx | ATXN viability | HT1080-NT tox | ATXN2 expr inh
COc1ccc(OC)c(CNC(=O)CCS(=O)(=O)c2ccc3c(c2)oc(=O)n3C)c1 | u | -1% | 10% | i | 7% | 4%
O=C1NCc2c1c1c3ccccc3[nH]c1c1[nH]c3ccccc3c21 | u | 13µM* | x | x | x | x
CCS(=O)(=O)N1Cc2cc(C(=O)N(C)C)nc(-c3cccc(-c4ccc(F)cc4)c3)c2[C@@H]1CCO | x | x | -1% | i | 1% | 3%
CN1C(=O)C(=Cc2ccccc2OCCOc2ccc([N+](=O)[O-])cc2)C(=O)N(C)C1=O | -1% | -17% | u | u | u | -12%
Cc1cc(/C=C/c2ccnc3ccccc23)ccc1N(CCCl)CCCl | -9% | -22% | x | x | x | x
CC1Cc2ccccc2CN1 (configuration not stated) | -8% | 2% | x | x | x | x
CC(C)Oc1ccc(C(=O)Nc2ccc3c(c2)CCCN3C(=O)c2cccs2)cc1 | -12% | -27% | x | u | x | u
CN(C)CCn1cnc2ccccc21 | 6% | 8% | 9% | i | 3% | 3%
CCN1/C(=C\C=C\C2=[N+](CC)c3ccccc3C2(C)C)C(C)(C)c2ccccc21 | u | -62% | 2.6µM* | 2.8µM* | 0.65µM* | u
O=C(CN1CCCC2CCCCC21)c1ccc(I)cc1 (configuration not stated) | 5% | -3% | x | x | x | x
Cc1cc(/C=C/c2cccc3sc(C)[n+](CCCCI)c23)ccc1N(CCCl)CCCl | u | -8% | x | x | x | x
CCN(CC)c1ccc(/C=C/[N+](=O)[O-])cc1 | u | -55% | 16µM* | i | u | 1%[11.3 µM]
COc1cc(C)c(CNCCc2c[nH]c3ccccc23)cc1C | u | 11µM* | u | u | u | x
CCCCOP(=O)(c1ccc(N(C)C)cc1)C(Nc1ccccc1)c1ccccc1 (configuration not stated) | 16µM* | -95% | -18% | u | -10% | u
